Experimental data reported in article PMC7819943, “Rice protein-binding microarrays: a tool to detect cis-acting elements near promoter regions in rice”.
In all, about 68,000 sequences were measured (“fluorescence intensity (a.u.)”: median about 9,100, highest 2% from about 16,000 on). This excerpt belongs to a sample that is enriched for the highest values.

biological target: OsWRKY34 (Oryza sativa, UniProt Q0JBA9 1-250); experiment: protein-binding microarray (RPBM); PBS, 2% BSA, 51.3 ng/ul salmon testes DNA, 50 uM zinc acetate, 200 nM TF, 25 C, 1 h; high values mean tight binding; details: protein: recombinant; tags: N-terminal polyhistidine and DsRed monomer fusion (pET32a); label: CyDye5-dUTP incorporated in the synthesized complementary strand; 3' TTTTT single-stranded linker to array surface; dsDNA, one strand shown
Method in brief: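 Transcription factors, each fused N-terminally to a polyhistidine tag and DsRed, were expressed in E. coli BL21-CodonPlus and purified on Ni–NTA. A custom Agilent array was made double-stranded by primer extension with Cy5-dUTP and blocked with 2% BSA. It was incubated with 200 nM protein in PBS, 2% BSA, salmon testes DNA and 50 µM zinc acetate at 25 °C for 1 h, then washed. The binding signal is per-feature fluorescence intensity (arbitrary units) read on an Axon 4000B scanner.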

Chain of OsWRKY34 (Q0JBA9 entry or part of it): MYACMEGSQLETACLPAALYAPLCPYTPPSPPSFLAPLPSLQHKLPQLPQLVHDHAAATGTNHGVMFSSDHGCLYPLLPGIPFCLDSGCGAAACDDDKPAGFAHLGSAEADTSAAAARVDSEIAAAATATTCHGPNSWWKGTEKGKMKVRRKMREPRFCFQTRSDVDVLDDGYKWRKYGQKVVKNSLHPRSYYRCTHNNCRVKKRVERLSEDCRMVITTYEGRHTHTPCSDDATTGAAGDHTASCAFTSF

Sequence	binding signal
GAGGTGGCTGGAGTGGGGTTTAGTGTTGGTTGTTAGGGATCGGAGTCACCTAGTGCAG	13500 fluorescence intensity (a.u.)
CCCGACCCAAACCTCACCGCCGCCGTCGCCGTTGCCGCCGCGGAGTCACCTAGTGCAG	8310 fluorescence intensity (a.u.)
TTGCTTGTGTTGGGCCGTAGGGTTTTTGTTTTTTTTTTTGCGGAGTCACCTAGTGCAG	8410 fluorescence intensity (a.u.)
TCAAACATTTAAAAAAAAAGTCAACGGCGTCAAATATTTTCGGAGTCACCTAGTGCAG	8470 fluorescence intensity (a.u.)
AAACGTATGGCTGCTCTCTCTCTGCTGATGATCTCTCTCTCGGAGTCACCTAGTGCAG	8180 fluorescence intensity (a.u.)
GGTTGGTGGCGGTGGGCCGGTGGCGGCTCGGTGGCGGAGCCGGAGTCACCTAGTGCAG	10200 fluorescence intensity (a.u.)
CTCACCGCGCCGCTCACCTCCTCAAGACCACCACCCACCACGGAGTCACCTAGTGCAG	9730 fluorescence intensity (a.u.)
TTCTGGATCTTGACTCTTGACCAGTTCATCCACACGTGTGCGGAGTCACCTAGTGCAG	8540 fluorescence intensity (a.u.)
TGACTTTTTAGCATATGTTTGACCGCTCGTCTTATTCAAACGGAGTCACCTAGTGCAG	8220 fluorescence intensity (a.u.)
GCCATTATATCTGCAGTTCTTTTCTGTGCTAAAATTTTAGCGGAGTCACCTAGTGCAG	17100 fluorescence intensity (a.u.)
AACCCTAGCTCTTCACAGCTTCCATGGCTCTTCTCTCTCTCGGAGTCACCTAGTGCAG	12500 fluorescence intensity (a.u.)
GGGACCTAGGATGAACTTATTCCTTTCTGTTTCAACCATACGGAGTCACCTAGTGCAG	8370 fluorescence intensity (a.u.)
TCTCGCCACCTTCGCCTCCATCTCATCGACCGCCCACTTCCGGAGTCACCTAGTGCAG	12800 fluorescence intensity (a.u.)
GGCTCGTCGGAGTAGGGGCGCTCGGGGTATGGGGCTCGGCCGGAGTCACCTAGTGCAG	20400 fluorescence intensity (a.u.)
CTCTCTCGCTTCTTCTCTGTGTGTGTGTTGCGTGGTGGGGCGGAGTCACCTAGTGCAG	23800 fluorescence intensity (a.u.)
CGCTCACTCGGTTTGGTTTGGTTTGGATTGTATTGGGTTGCGGAGTCACCTAGTGCAG	39200 fluorescence intensity (a.u.)
ATTCGATTTTCTTGCACCTAAACACATGCAACCCATCATTCGGAGTCACCTAGTGCAG	10100 fluorescence intensity (a.u.)
GACAATTTCTTTTTCCGATGGGATTTTAGTTTTTTGTTTTCGGAGTCACCTAGTGCAG	9700 fluorescence intensity (a.u.)
CCGTGGTTGGGGTGGTGGGCCGGGGTGTTACGTTAATGGGCGGAGTCACCTAGTGCAG	16500 fluorescence intensity (a.u.)
CCCTCTATAAATGGTTCCTATCACAACCACAAACACCACACGGAGTCACCTAGTGCAG	8240 fluorescence intensity (a.u.)
GTGGGCGTGGGCCCCGCGTCCTGTGGTGGTGGTGGGTGCTCGGAGTCACCTAGTGCAG	9200 fluorescence intensity (a.u.)

Sequence	binding signal
TAGCTTAATATTTTTTTTCTCGCTAGCTTTATTTAAAATGCGGAGTCACCTAGTGCAG	8170 fluorescence intensity (a.u.)
TTCCAACTACCTAGCTCAGCTTAGTCTCTGGTTGACCATTCGGAGTCACCTAGTGCAG	8450 fluorescence intensity (a.u.)
TGGTTTTATAGGCGTGGGGTGTGGAGCTTCGAGGGGAAGGCGGAGTCACCTAGTGCAG	13900 fluorescence intensity (a.u.)
TTCTTGGCTTGGCTCCTCTGGTGTTCTTGTGCTCTGGGTTCGGAGTCACCTAGTGCAG	9970 fluorescence intensity (a.u.)
TATATCCTATCTCTCACTTCACTCATATAGTGGTTAACTCCGGAGTCACCTAGTGCAG	9570 fluorescence intensity (a.u.)
ATGGAGGCGGTGGTCGGAGGTGGCAGACGATGCTCGGGGACGGAGTCACCTAGTGCAG	8040 fluorescence intensity (a.u.)
TTTTTTGGTTGTTGATATGATGTTCTTTTTTCCTCATTCTCGGAGTCACCTAGTGCAG	8990 fluorescence intensity (a.u.)
TGCTGTCGTATACTAGAAGCTGATGCTTTTCTTGCTTAGTCGGAGTCACCTAGTGCAG	8940 fluorescence intensity (a.u.)
CGAGGTGTGTCTCTCTCCCGTTCACCCGTCCGTATCCTTCCGGAGTCACCTAGTGCAG	11100 fluorescence intensity (a.u.)
CCAATTCGCCATCCGTCTGTCGACCGCATCTTAATATCCGCGGAGTCACCTAGTGCAG	17400 fluorescence intensity (a.u.)
ACTTGATTTACGAACAGACATTTTTTATTTTTCTACACCACGGAGTCACCTAGTGCAG	9230 fluorescence intensity (a.u.)
TCCTACACCACCCCGTTCTCGCGCCCATCGATCCAACCGACGGAGTCACCTAGTGCAG	8920 fluorescence intensity (a.u.)
CGCTCCACCACCCGCCCGCTCGCCCATTTCCTCTCCCTTTCGGAGTCACCTAGTGCAG	12300 fluorescence intensity (a.u.)
GACATTACGGGCCCACAAGTACGCGTCCCCACCAGCCATACGGAGTCACCTAGTGCAG	8490 fluorescence intensity (a.u.)
AAACGGTGCGTTTTTTGCAAAAAAATTCTATAGGAAAGTTCGGAGTCACCTAGTGCAG	63900 fluorescence intensity (a.u.)
CTGTATGGCCACCGTCGCAGCTCGTCCTACACGTTTCTCACGGAGTCACCTAGTGCAG	10600 fluorescence intensity (a.u.)
TCTATCTGCCTGACTATCTCTATCTCGATCTCGTCCAGGACGGAGTCACCTAGTGCAG	9860 fluorescence intensity (a.u.)
TTGTTCTTTTTGGTCTGGTTTTTTTGTGGTTTCTTGATTGCGGAGTCACCTAGTGCAG	9010 fluorescence intensity (a.u.)
TGGGTGGGTGCGGCGTGGAGTGACGTGGCGGCGGGTGTGGCGGAGTCACCTAGTGCAG	8590 fluorescence intensity (a.u.)
GTGGCGGCGGAGGAGGTGGGATGGGGATTTGATGATGGCCCGGAGTCACCTAGTGCAG	8320 fluorescence intensity (a.u.)
CGTCCTTATATAATTGTTTTACTTGGTGATTTCATCTGGTCGGAGTCACCTAGTGCAG	64500 fluorescence intensity (a.u.)
